The test can be described thus: qHTS profiling of the MIPE4 collection as inhibitors of Plasmodium falciparum (3D7) proliferation (AID 743344).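 Note: scaled between DMSO vehicle wells and 0.29 µM artemisinin as full inhibition.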 Particulars: P. falciparum 3D7 in erythrocytes, SYBR Green DNA fluorescence, 72 h; at 28.5 µM unless noted. Put shortly:
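Erythrocytes infected with P. falciparum (0.3% parasitemia, 2.5% hematocrit) incubated with compounds 72 h at 37 C, 5% CO2. Lysis with saponin/Triton buffer containing SYBR Green I, overnight at room temperature in the dark; DNA fluorescence (485/535 nm) normalised to 0.29 uM artemisinin and DMSO.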
(In general: qHTS replaces the single test concentration by a dilution series.)
The molecule `CC(=O)NCC(=O)N1[C@H]2CC[C@H]1c1cc(Nc3ncc(C(F)(F)F)c(NC4CCC4)n3)ccc12` gave a parasite growth, % of DMSO control of 8.18%.
For `c1ccc(CNc2nc(NCc3ccccc3)c3ccccc3n2)cc1`, the parasite growth, % of DMSO control amounted to 5.75%.
With `CCc1cc(C(C)=NOCc2ccc(C3CCCCC3)c(C(F)(F)F)c2)ccc1CN1CC(C(=O)O)C1` the figure was 6.45%; with `CCC(C(=O)O)C1CCC(C)C(C(C)C(O)C(C)C(=O)C(CC)C2OC3(C=CC(O)[C@@]4(CC[C@](C)(C5CC[C@@](O)(CC)C(C)O5)O4)O3)C(C)CC2C)O1` (some centres not stated), 9.07%.
Then `Nc1nc(=O)n([C@H]2CSC(CO)O2)cc1F` (some centres not stated), with 399%; and `CCC(C=C[C@@H]1OC(=O)C=C[C@H]1C)=C[C@H](C)CC=CC(C)=C[C@@H](C)C(=O)[C@@H](C)[C@H](O)[C@@H](C)CC(C)=CC(=O)O`, with 402% [at 1.06 µM].
With `COc1ccc2c(c1OC)C(=O)OC2[C@H]1c2c(cc3c(c2OC)OCO3)CCN1C` (some centres not stated) the figure was 17.1%.
In the case of `CCCCC(=O)O[C@]1(C(=O)CO)[C@@H](C)C[C@H]2[C@@H]3CCC4=CC(=O)C=C[C@]4(C)[C@@]3(F)[C@@H](O)C[C@@]21C`, the parasite growth, % of DMSO control was found to be 13.5%.
Then `CCc1nc(-c2cccc(C)c2)c(-c2ccnc(NC(=O)c3ccccc3)c2)s1`, with 21.9%; and `CC(=O)N1CCN(c2ccc(OCc3nn(C)c(C)c3-c3cccc4c(CCCOc5cccc6ccccc56)c(C(=O)O)n(Cc5cccnc5)c34)cc2)CC1`, with 5.7%; and `C=CC[C@@H]1C=C(C)C[C@H](C)C[C@H](OC)[C@H]2O[C@@](O)(C(=O)C(=O)N3CCCC[C@H]3C(=O)O[C@H](C(C)=C[C@@H]3CC[C@H](O)[C@H](OC)C3)[C@@H](C)[C@@H](O)CC1=O)[C@@H](C)C[C@@H]2OC`, with 8.55%.
With `Cc1ccc([N+](=O)[O-])cc1S(=O)(=O)N(C)N=Cc1cnc2ccc(Br)cn12` the figure was 5.89%; with `COc1cc(OC)c(NC(=O)Nc2cc(C)on2)cc1Cl`, 69.1%.
Then `NC(=O)Nc1cc(-c2ccc(CN3CCOCC3)cc2)sc1C(N)=O`, with 27.3%; and `C=C1C(=O)O[C@H]2[C@@H]1CCC(C)=CCC[C@@]1(C)O[C@@H]21`, with 39.5%; and `CCCCCCCCCCCC(CC1OC(=O)C1CCCCCC)OC(=O)C(CC(C)C)NC=O` (configuration not stated), with 7.26%.
Molecule `CC(Oc1ccc(O)cc1)(P(=O)(O)O)P(=O)(O)O` gave a parasite growth, % of DMSO control of 64.8%.
With `CN(N=O)C(=O)N[C@H]1C(O)OC(CO)[C@@H](O)[C@H]1O` (some centres not stated) the figure was 81.6%.
With `NS(=O)(=O)OC[C@@H]1C[C@@H](n2ccc3c(N[C@H]4CCc5ccccc54)ncnc32)C[C@H]1O` the figure was 23.8%.
Turning to `Cc1onc(-c2ccccc2)c1C(=O)N[C@@H]1C(=O)N2[C@@H](C(=O)O)C(C)(C)S[C@@H]12`, the parasite growth, % of DMSO control was 92.7%.
In turn, `CC(C)(N)c1ccc(-c2nc3ccccc3nc2-c2ccccc2)cc1` displayed a parasite growth, % of DMSO control of 21.6%.
Then `CC(O)(C#Cc1ccc2c(c1)N(c1nc(N)ncc1Cl)CC2)c1nccs1` (configuration not stated), with 11.7%.
With `C[C@@]12C[C@@]3(O)O[C@@H](O1)[C@]1(COC(=O)c4ccccc4)[C@@H]3C[C@@]12O[C@@H]1O[C@H](CO)[C@@H](O)[C@H](O)[C@@H]1O` the figure was 90.9%.
The molecule `CC[C@@]1([C@@H]2O[C@@H]([C@H]3O[C@@](O)(CO)[C@H](C)C[C@H]3C)C[C@H]2C)CC[C@H]([C@]2(C)CC[C@]3(C[C@H](O)[C@@H](C)[C@@H]([C@@H](C)[C@@H](OC)[C@H](C)C(=O)O)O3)O2)O1` gave a parasite growth, % of DMSO control of 5.35% [at 9.64 µM].
Then `C=Cc1c(C)c2cc3nc(cc4[nH]c(cc5nc(cc1[nH]2)C(C)=C5CCC(=O)O)c(CCC(=O)OC)c4C)[C@@]1(C)C3=CC=C(C(=O)OC)[C@H]1C(=O)OC`, with 3.3%.
Then `Cc1nc(NC(=O)N2CCC[C@@H]2C(N)=O)sc1-c1ccnc(C(C)(C)C(F)(F)F)c1`, with 13.3%; and `O=C(NC1CC1)c1cccc(-c2ccc3c(NC(=O)C4CC4)n[nH]c3c2)c1`, with 35.1%.
With `CC1(C)[C@H](O[C@H]2O[C@H](C(=O)O)[C@@H](O)[C@H](O)[C@H]2O[C@@H]2O[C@H](C(=O)O)[C@@H](O)[C@H](O)[C@H]2O)CC[C@@]2(C)[C@H]1CC[C@]1(C)[C@H]2C(=O)C=C2[C@H]3C[C@@](C)(C(=O)O)CC[C@]3(C)CC[C@]21C` the figure was 99.2%.
As to `COc1cc(C[C@@H](CO)[C@H](CO)Cc2ccc(O)c(OC)c2)ccc1O`, the parasite growth, % of DMSO control worked out at 90.4%.
With `C[C@H]1[C@@H](OC(=O)CCC(=O)O)O[C@@H]2O[C@@]3(C)CC[C@@H]4[C@H](C)CC[C@@H]1[C@@]24OO3` the figure was 21.4%; with `CC(C=CC(=O)NO)=C[C@@H](C)C(=O)c1ccc(N(C)C)cc1`, 5.14%; with `COc1ccnc2[nH]cc(C(=O)C(=O)N3CCN(C(=O)c4ccccc4)C[C@@H]3C)c12`, 81%.
With `Oc1cc(-c2nc(-c3ccccc3)[nH]c2-c2ccncc2)ccc1Cl` the figure was 5.77%; with `COC(=O)[C@@H]1[C@H]2C[C@@H]3c4[nH]c5ccccc5c4CCN3C[C@@H]2CC[C@@H]1O`, 79.9%.
With `NC(=O)N1CCC(CC(=O)N2CCC([C@H]3c4ncc(Br)cc4CCc4cc(Cl)cc(Br)c43)CC2)CC1` the figure was 5.47%; with `COc1ccc(Nc2cc(-c3cnc(N)nc3)nc(N3CCOCC3)n2)cn1`, 16.3%.
`COc1ccc([C@@H]2CNC(=O)C2)cc1OC1CCCC1` yielded a parasite growth, % of DMSO control of 106%.
